This is an account of results in the supplement of paper PMC10037445.

For experiment [1], the system named is RAW-Dual. Kind of experiment: NF-kB SEAP reporter activity, fold change vs agonist alone; higher = enhanced NF-kB activity. Particulars: cytotoxicity flag (confluency mask): not cytotoxic. The gist of the method:
(§1)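 Library stock was pin-tooled at 50 nL into 384-well plates of RAW-Dual macrophages (50,000 cells/well, DMEM), followed 1 h later by a PRR agonist, and the cells were kept at 37 °C, 5% CO2. Supernatant collected after 20 hours was read for IRF by QuantiLuc luminescence and for NF-κB by QuantiBlue absorbance at 620 nm. Reporter activity is fold change over agonist-alone wells, and a well counted as cytotoxic when its IncuCyte confluency was below 70% of agonist controls in both mask sets.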

The subject of experiment [2] is RAW-Dual. Kind of experiment: NF-kB SEAP reporter activity, fold change vs agonist alone; cytotoxicity flag (confluency mask): not cytotoxic; higher = enhanced NF-kB activity. The method in brief:
as §1

The mark [3] stands for this setting: library stock concentration (final ~1000-fold dilution): 10 mM water, agonist: Imiquimod (TLR7) […].
[4] abbreviates: library stock concentration (final ~1000-fold dilution): 10 mM water, agonist: MPLA (TLR4) […].
Setting [5] is: agonist: ODN 1826 (TLR9) 0.5 ug/mL.
The mark [6] stands for this setting: agonist: Pam2CSK4 (TLR2/6) 0.1 ug/mL.
The mark [7] stands for this setting: agonist: Pam3CSK4 (TLR2/1) 0.1 ug/mL.
Where [8] appears, read: library stock concentration (final ~1000-fold dilution): 10 mM, agonist: Imiquimod (TLR7) […].
The mark [9] stands for this setting: library stock concentration (final ~1000-fold dilution): 10 mM, agonist: MPLA (TLR4) […].

Structures are written as SMILES. Whole data set: some 2,900 compounds, median “NF-kB SEAP reporter activity, fold change vs agonist alone” near 0.99, cut for the highest 2% near 2.6. What follows is part of a selection rich in the highest values, with near analogues and random picks from the rest.

For `CCCCCOc1ccc(-c2cc(-c3ccc(C(=O)NC4CC(O)C(O)NC(=O)C5C(O)C(C)CN5C(=O)C(C(O)CC(N)=O)NC(=O)C(C(O)C(O)c5ccc(O)c(OS(=O)(=O)O)c5)NC(=O)C5CC(O)CN5C(=O)C(C(C)O)NC4=O)cc3)no2)cc1` (stereo not given), the “NF-kB SEAP reporter activity” value in the experiment on RAW-Dual [1] (setting [3]) is 0.949; in the experiment with RAW-Dual [1] (setting [4]) it was 1.14.

With `CCC(C)CC(C)CCCCCCCCC(=O)NC1CC(O)C(NCCN)NC(=O)C2C(O)CCN2C(=O)C(C(O)CCN)NC(=O)C(C(O)C(O)c2ccc(O)cc2)NC(=O)C2CC(O)CN2C(=O)C(C(C)O)NC1=O` (stereo not given), the figures for the “NF-kB SEAP reporter activity” value in the experiment with RAW-Dual [1] (setting [3]) and with RAW-Dual [1] (setting [4]) were 0.901 and 0.866, respectively.

As for `Cn1ncc(Cl)c1-c1cc(C(=O)NC(CN)Cc2ccc(F)c(F)c2)oc1Cl` (stereo not given) (library stock concentration (final ~1000-fold dilution): 10 mM), the “NF-kB SEAP reporter activity” value in the experiment on RAW-Dual [2] (agonist: LPS (TLR4) 0.1 ug/mL) worked out at 1.03; in the experiment with RAW-Dual [2] (setting [5]) it was 2.35; with RAW-Dual [2] (setting [6]), 1.07; with RAW-Dual [2] (setting [7]), 1.44.

With `Cn1ncc(Cl)c1-c1cc(C(=O)NC(CN)Cc2ccc(F)c(F)c2)oc1Cl` (stereo not given), the “NF-kB SEAP reporter activity” value in the experiment on RAW-Dual [1] (setting [8]) and in the experiment with RAW-Dual [1] (setting [9]) was 1.61 in each case.

Consider `CCOC(=O)C(CCc1ccccc1)NC(C)C(=O)N1Cc2ccccc2CC1C(=O)O.Cl` (stereo not given) (library stock concentration (final ~1000-fold dilution): 10 mM), for which the “NF-kB SEAP reporter activity” value in the experiment on RAW-Dual [2] (agonist: LPS (TLR4) 0.1 ug/mL) was found to be 0.94; in the experiment with RAW-Dual [2] (setting [5]), 1.07; with RAW-Dual [2] (setting [6]) it was 1.26; with RAW-Dual [2] (setting [7]), 1.05.

For the compound `CCOC(=O)C(CCc1ccccc1)NC(C)C(=O)N1Cc2ccccc2CC1C(=O)O.Cl` (stereo not given), the “NF-kB SEAP reporter activity” value with RAW-Dual [1] (setting [8]) came out at 1.02; in the experiment on RAW-Dual [1] (setting [9]), 1.03.

Take `CC(Nc1ncnc2[nH]cnc12)c1cc2cccc(Cl)c2c(=O)n1-c1ccccc1` (stereo not given): the “NF-kB SEAP reporter activity” value in the experiment with RAW-Dual [1] (setting [8]) was 0.473; with RAW-Dual [1] (setting [9]), 0.709.

For `CC(Nc1ncnc(N)c1C#N)c1cc2cccc(-c3ccc(=O)n(C)c3)c2c(=O)n1C(C)C` (stereo not given) (library stock concentration (final ~1000-fold dilution): 10 mM), the “NF-kB SEAP reporter activity” value is 4.83 in the experiment on RAW-Dual [2] (agonist: LPS (TLR4) 0.1 ug/mL), 0.722 in the experiment with RAW-Dual [2] (setting [5]), 1.22 in the experiment on RAW-Dual [2] (setting [6]) and 3.02 in the experiment on RAW-Dual [2] (setting [7]).

For `CC(NC(=O)c1c(N)nn2cccnc12)c1cc2cccc(C#Cc3cnn(C)c3)c2c(=O)n1-c1ccccc1` (stereo not given), the figures for the “NF-kB SEAP reporter activity” value with RAW-Dual [1] (setting [8]) and in the experiment on RAW-Dual [1] (setting [9]) were 1.18 and 1.44, respectively.

With `CC(Nc1ncnc2[nH]cnc12)c1cc2cccc(Cl)c2c(=O)n1-c1ccccc1` (stereo not given) (library stock concentration (final ~1000-fold dilution): 10 mM), the “NF-kB SEAP reporter activity” value in the experiment with RAW-Dual [2] (agonist: LPS (TLR4) 0.1 ug/mL) was 0.744; with RAW-Dual [2] (setting [5]) it was 0.653; with RAW-Dual [2] (setting [6]), 0.665; in the experiment on RAW-Dual [2] (setting [7]) it was 0.549.

`CC(Nc1ncnc(N)c1C#N)c1cc2cccc(-c3ccc(=O)n(C)c3)c2c(=O)n1C(C)C` (stereo not given): the “NF-kB SEAP reporter activity” value with RAW-Dual [1] (setting [8]) turned out to be 1.22; in the experiment with RAW-Dual [1] (setting [9]), 2.8.

As to `CC(NC(=O)c1c(N)nn2cccnc12)c1cc2cccc(C#Cc3cnn(C)c3)c2c(=O)n1-c1ccccc1` (stereo not given) (library stock concentration (final ~1000-fold dilution): 10 mM), the “NF-kB SEAP reporter activity” value with RAW-Dual [2] (agonist: LPS (TLR4) 0.1 ug/mL) was found to be 2.34; in the experiment with RAW-Dual [2] (setting [5]) it was 1.3; with RAW-Dual [2] (setting [6]), 0.628; with RAW-Dual [2] (setting [7]), 0.931.

For `Cc1cccc(C)c1OCC(=O)NC(Cc1ccccc1)C(O)CC(Cc1ccccc1)NC(=O)C(C(C)C)N1CCCNC1=O` (stereo not given) (library stock concentration (final ~1000-fold dilution): 10 mM), the “NF-kB SEAP reporter activity” value stood at 1.37 with RAW-Dual [2] (agonist: LPS (TLR4) 0.1 ug/mL), 2.09 with RAW-Dual [2] (setting [5]), 0.396 in the experiment with RAW-Dual [2] (setting [6]) and 1.03 in the experiment on RAW-Dual [2] (setting [7]).

As for `Cc1cccc(C)c1OCC(=O)NC(Cc1ccccc1)C(O)CC(Cc1ccccc1)NC(=O)C(C(C)C)N1CCCNC1=O` (stereo not given), the “NF-kB SEAP reporter activity” value in the experiment with RAW-Dual [1] (setting [8]) worked out at 1.63; with RAW-Dual [1] (setting [9]), 2.06.

`Cc1ccc(S(=O)(=O)O)cc1.NC(=O)c1cccc2cn(-c3ccc(C4CCCNC4)cc3)nc12` (stereo not given): the “NF-kB SEAP reporter activity” value with RAW-Dual [1] (setting [8]) was determined as 0.663; with RAW-Dual [1] (setting [9]) it was 1.04.

For `Cc1ccc(S(=O)(=O)O)cc1.NC(=O)c1cccc2cn(-c3ccc(C4CCCNC4)cc3)nc12` (stereo not given) (library stock concentration (final ~1000-fold dilution): 10 mM), the “NF-kB SEAP reporter activity” value with RAW-Dual [2] (agonist: LPS (TLR4) 0.1 ug/mL) is 1.04; with RAW-Dual [2] (setting [5]) it was 0.181; with RAW-Dual [2] (setting [6]), 1.41; in the experiment on RAW-Dual [2] (setting [7]) it was 1.1.

For `Cc1nc2ccc(CN(C)c3ccc(C(=O)NC(CCC(=O)O)C(=O)O)s3)cc2c(=O)[nH]1` (stereo not given), the “NF-kB SEAP reporter activity” value with RAW-Dual [1] (setting [8]) came to 1.78; in the experiment on RAW-Dual [1] (setting [9]), 1.45.

Consider `Cc1nc2ccc(CN(C)c3ccc(C(=O)NC(CCC(=O)O)C(=O)O)s3)cc2c(=O)[nH]1` (stereo not given) (library stock concentration (final ~1000-fold dilution): 10 mM), for which the “NF-kB SEAP reporter activity” value is 1.56 in the experiment with RAW-Dual [2] (agonist: LPS (TLR4) 0.1 ug/mL), 1.93 in the experiment with RAW-Dual [2] (setting [5]), 1.31 with RAW-Dual [2] (setting [6]) and 1.7 in the experiment on RAW-Dual [2] (setting [7]).

Take `CNc1ccc([N+](=O)[O-])cc1-n1cnc(-c2ccc(C(F)(F)F)cc2)c1` (library stock concentration (final ~1000-fold dilution): 10 mM): the “NF-kB SEAP reporter activity” value was found to be 4.5 in the experiment with RAW-Dual [2] (agonist: LPS (TLR4) 0.1 ug/mL), 1.91 in the experiment with RAW-Dual [2] (setting [5]), 0.926 in the experiment on RAW-Dual [2] (setting [6]) and 1.08 in the experiment on RAW-Dual [2] (setting [7]).

Turning to `CNc1ccc([N+](=O)[O-])cc1-n1cnc(-c2ccc(C(F)(F)F)cc2)c1`, the results for the “NF-kB SEAP reporter activity” value in the experiment on RAW-Dual [1] (setting [8]) and in the experiment on RAW-Dual [1] (setting [9]) were 1.24 and 2.01, respectively.

As for `O=C(Cc1ccccc1)Nc1nnc(NC2CCN(c3nnc(NC(=O)Cc4ccccc4)s3)CC2)s1`, the results for the “NF-kB SEAP reporter activity” value in the experiment on RAW-Dual [1] (setting [8]) and in the experiment with RAW-Dual [1] (setting [9]) were 0.998 and 1.26, respectively.

Turning to `O=C(Cc1ccccc1)Nc1nnc(NC2CCN(c3nnc(NC(=O)Cc4ccccc4)s3)CC2)s1` (library stock concentration (final ~1000-fold dilution): 10 mM), the “NF-kB SEAP reporter activity” value is 1.41 in the experiment with RAW-Dual [2] (agonist: LPS (TLR4) 0.1 ug/mL), 0.773 with RAW-Dual [2] (setting [5]), 0.514 with RAW-Dual [2] (setting [6]) and 0.64 in the experiment on RAW-Dual [2] (setting [7]).

On to `COc1ccc(C2CC(=O)c3c(O)cc(O)cc3O2)cc1O` (stereo not given), for which the “NF-kB SEAP reporter activity” value with RAW-Dual [1] (setting [8]) is 1.28; in the experiment with RAW-Dual [1] (setting [9]), 1.11.

Regarding `COc1ccc(C2CC(=O)c3c(O)cc(O)cc3O2)cc1O` (stereo not given) (library stock concentration (final ~1000-fold dilution): 10 mM), the “NF-kB SEAP reporter activity” value in the experiment on RAW-Dual [2] (agonist: LPS (TLR4) 0.1 ug/mL) worked out at 1.12; in the experiment with RAW-Dual [2] (setting [5]) it was 1.2; in the experiment on RAW-Dual [2] (setting [6]), 1.26; in the experiment with RAW-Dual [2] (setting [7]), 1.33.
